# Bioassay records: PubChem BioAssay, several laboratories
# UHRF1 MBD2 ctr = UHRF1 methylated DNA binding inhibitors, primary screen, counter-screen for MBD2 inhibitor project, biochemical, TR-FRET, human UHRF1, single concentration | UHRF1 binding to methylated oligo | inhibition, % at 4.4 µM | 0.75% of 370,000 active | AID 687016, 2013; in the data active = inhibition above about 21%;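 also: UHRF1 SRA domain binding a hemimethylated CpG hairpin DNA probe; 0% = median of test compound wells and 100% = reference inhibitor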
# Target sequence (Q96T88 whole entry, looked up, the tested form may be a part): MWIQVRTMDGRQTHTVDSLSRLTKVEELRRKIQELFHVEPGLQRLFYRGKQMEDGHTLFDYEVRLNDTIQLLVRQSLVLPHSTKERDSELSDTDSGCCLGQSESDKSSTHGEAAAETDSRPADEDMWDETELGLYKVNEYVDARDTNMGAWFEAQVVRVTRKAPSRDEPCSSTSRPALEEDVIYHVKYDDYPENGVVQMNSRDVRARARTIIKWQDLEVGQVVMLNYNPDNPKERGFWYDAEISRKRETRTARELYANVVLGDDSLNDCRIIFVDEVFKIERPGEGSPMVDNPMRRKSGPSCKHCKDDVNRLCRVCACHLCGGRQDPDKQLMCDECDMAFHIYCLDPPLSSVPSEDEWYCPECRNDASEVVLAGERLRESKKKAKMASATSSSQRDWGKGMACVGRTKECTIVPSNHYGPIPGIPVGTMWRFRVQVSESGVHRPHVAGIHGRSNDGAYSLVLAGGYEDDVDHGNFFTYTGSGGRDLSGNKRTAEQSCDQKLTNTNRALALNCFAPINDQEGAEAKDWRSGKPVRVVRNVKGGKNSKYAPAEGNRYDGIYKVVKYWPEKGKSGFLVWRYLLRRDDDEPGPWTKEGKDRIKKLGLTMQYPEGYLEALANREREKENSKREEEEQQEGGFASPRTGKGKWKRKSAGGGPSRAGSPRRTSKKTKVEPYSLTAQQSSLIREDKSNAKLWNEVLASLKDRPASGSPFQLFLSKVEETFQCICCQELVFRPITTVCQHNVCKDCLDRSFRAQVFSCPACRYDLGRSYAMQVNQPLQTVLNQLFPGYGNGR
# PRMT1 inh = PRMT1 methyltransferase inhibitors, primary screen, biochemical, fluorescence polarization | inhibition, % at 2.79 µM | 1.3% of 370,000 active | Protein arginine N-methyltransferase 1 (Homo sapiens), Q99873 | recombinant PRMT1, activity-based probe fluorescence polarization;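 active = inhibition above about 21% made by adding two undisclosed values, limit read from the data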
# PfG6PD inh = PfG6PD enzyme inhibitors, primary screen, biochemical, fluorescence intensity, uHTS; 0.78% of 350,000 active; inhibition, % at 20 µM; PfGluPho enzyme, NADPH resazurin-diaphorase fluorescence; glucose-6-phosphate dehydrogenase-6-phosphogluconolactonase (Plasmodium falciparum 3D7);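 active = inhibition reaching at least a set limit at 20 µM in the primary screen, cut at about 59% in these data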;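 also: 0% = DMSO wells with substrate and 100% = DMSO wells lacking glucose-6-phosphate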
# MBD2 inh = inhibitors of MBD2 binding to methylated DNA, primary screen, biochemical, TR-FRET, DNA-binding domain, human | MBD2 binding to methylated oligonucleotide | 0.31% of 370,000 active | Methyl-CpG-binding domain protein 2 (Homo sapiens), Q9UBB5 | inhibition, % at 4.4 µM | AID 686964, 2013; in the data active = inhibition above about 13%
# PfM18AAP inh-1 = PfM18AAP inhibitors, malaria aminopeptidase, primary screen, biochemical, QFRET, recombinant enzyme. H-Glu-NHMec fluorogenic cleavage. inhibition, % at 7.35 µM. 1.2% of 290,000 active;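 active = inhibition above the campaign mean inhibition over all tested compounds plus 3 SD, cut at about 28% in these data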;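 also: 0% = plate median of test compound wells and 100% = 2 mM ZnCl2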
# PfM18AAP inh-2 = PfM18AAP inhibitors, malaria aminopeptidase, confirmation, biochemical, QFRET, recombinant enzyme, triplicate; shares compounds with PfM18AAP inh-1; H-Glu-NHMec fluorogenic cleavage; inhibition, % at 7.35 µM; 28% of 2,400 active;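 active = mean inhibition over replicate wells above the hit cutoff set for the earlier primary screen, cut at about 29% in these data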;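 also: 0% = median of test compound wells and 100% = 2 mM ZnCl2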
# CTSL1 counter = cathepsin L1 inhibitors, retest, confirmation, counter-screen for PFM18AAP inhibitor project, biochemical, QFRET, triplicate. purified cathepsin L1, Z-Leu-Arg-MCA fluorescence. shares compounds with PfM18AAP inh-1. inhibition, % at 5.96 µM. 2,400 tested, under 10 active;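 active = average inhibition across replicates above the hit cutoff set in the earlier primary screen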;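 also: 0% = median of test compound wells and 100% = Z-Phe-Ala-diazomethylketone 1 µM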
# The depositor's hits bear a star; / = not tested or not shown. The list is not random: actives were taken first. Their share in the collection is about 3.3%.
SMILES,UHRF1 MBD2 ctr,PRMT1 inh,PfG6PD inh,MBD2 inh,PfM18AAP inh-1,PfM18AAP inh-2,CTSL1 counter
COC(=O)[C@]12C[C@H](CC(=O)N3CCSCC3)C(=O)N(Cc3ccccc3)C1=C[C@H](COCc1ccccc1)O[C@@H]2C,1,0,/,2,/,/,/
O=C(CSc1ncn[nH]1)Nc1ccc([N+](=O)[O-])cc1Br,-3,-2,-11,-3,67*,79*,-2
O=[N+]([O-])c1ccc(-c2ccc(/C=N/O)o2)cc1,-4,3,4,4,6,/,/
NNC(=O)c1cc(O)c(O)c(O)c1,29*,18,58,10,65*,44*,-4
Cc1cc(C)c(S(=O)(=O)Nc2ccc(O)c(Sc3ncn[nH]3)c2)c(C)c1,4,4,52,-3,49*,14,0
CCOc1ccccc1/C=c1\sc2ncnn2c1=O,-1,-3,6,-1,51*,29*,-1
O=C1c2ccccc2CC1Sc1nnc(-c2ccncc2)o1 (stereo not drawn),-2,-3,-11,-1,46*,-57,-4
O=C(CSc1nn(-c2ccccc2)c(=S)s1)Nn1cnnc1,2,-1,-29,-2,53*,73*,0
COc1ccc2nc(C)cc(SCC(=O)N/N=C/c3c(OC)ccc4ccccc34)c2c1,-1,0,-5,1,-9,/,/
CN1C(=O)c2cc(NC(=O)Nc3ccccc3)ccc2OC[C@H]2O[C@@H](CC(=O)Nc3cc(F)ccc3F)CC[C@@H]21,4,0,/,7,/,/,/
COc1ccc(-c2nn(-c3ccccc3)cc2/C=N/Nc2cccc(C(=O)O)c2)cc1,-1,-4,17,3,33*,-25,2
Cc1nc([N+](=O)[O-])cn1CC(Cl)Cn1cc([N+](=O)[O-])nc1C,2,2,/,-1,/,/,/
O=C(CSc1ncn[nH]1)N1N=C(c2ccc(Cl)cc2)CC1c1ccco1 (stereo not drawn),-3,-1,-12,1,42*,-7,-1
Cc1cc(NC(=O)c2sc3ccccc3c2O)no1,-2,17,31,0,-6,/,/
Clc1ccc(C2Nc3cccc4cccc(c34)N2)cc1Cl,0,9,30,2,36*,-24,-5
c1ccc(C2=Nn3c(Cn4nnc5ccccc54)nnc3SC2)cc1,3,1,26,0,9,/,/
O=C(Nc1ncn[nH]1)c1cc(S(=O)(=O)Nc2cccc(C(F)(F)F)c2)ccc1Cl,-2,0,-8,-4,12,/,/
Fc1ccc(F)c(Cn2ccc3ccc(-c4ccc5ccn(Cc6cc(F)ccc6F)c5c4)cc32)c1,0,-1,/,-5,/,/,/
O=C(Cc1c[nH]c2ccccc12)Nc1ccc(Nc2cccnc2)c(-c2ccc(F)c(F)c2)c1,-8,-2,/,1,/,/,/
S=c1[nH]nc(-c2cc(-c3ccccc3)n[nH]2)n1N=Cc1cccc(OCc2ccccc2)c1,0,9,/,-2,/,/,/
CCCCc1c(-c2ccccc2OC)ncn1Cc1ccc(F)c(F)c1,0,-1,/,0,/,/,/
COc1cc(OC)c2c(c1)OC(=O)CC2c1ccc(C)cc1 (stereo not drawn),-2,-5,2,-4,/,/,/
CCc1c(O)c(-c2ccccc2)c(=O)n(-c2ccccn2)c1-c1ccccc1,6,1,18,1,39*,-29,-2
Cc1ccc(C(=O)n2cnnc2N)cc1,-1,-1,-2,-3,41*,47*,-3
O=C(NC(n1ccc(=O)[nH]c1=O)C(Cl)(Cl)Cl)C12CC3CC(CC(C3)C1)C2 (stereo not drawn),2,3,-28,3,1,/,/
COc1cc(-c2c(C#N)c(N)nc3c2c(C)nn3-c2ccc(C)c(C)c2)cc(OC)c1OC,2,1,2,1,1,/,/
COc1ccc(C(=O)n2cnc(N)n2)cc1,0,2,-1,3,34*,54*,-1
